Holding throughout (assay): NCI-60 one-dose screen, 48 h (100 = growth as untreated, 0 = no growth, -100 = all killed)
Conditions in all cases: 10 µM

Test [1] concerns NCI-H23 lung.
The test system of test [2] is NCI-H226 lung.
The test system of test [3] is NCI-H322M lung.
The subject of test [4] is HOP-62 NSCLC.
In test [5] the test system is NCI-H460 lung.
Test [6] has as its system HOP-92 NSCLC.
In test [7] the test system is A549/ATCC NSCLC.
The test system of test [8] is 786-0 renal.
Test [9] deals with COLO 205 colon.
The test system of test [10] is DU-145 prostate.
Test [11] deals with K-562 leukemia.
For test [12], the system named is MALME-3M melanoma.
Test [13] concerns MDA-MB-231 breast.
Test [14] concerns RXF 393 renal.
In test [15] the test system is SF-268 CNS.
In test [16] the test system is SF-295 CNS.
Test [17] concerns SF-539 CNS.
Test [18] has as its system M14 melanoma.
Test [19] has as its system UACC-257 melanoma.
Test [20] has as its system NCI-H522 lung.

This is part of a sample that, as a whole, favours compounds with a hit. Of some 83,000 tested, about 20% had one in any assay.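 For each line, cells grew in 96-well plates with the test compound present at a single concentration for 48 hours.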 Values without a mark were called inactive. Calls of active or inactive are those of the source. Rule for the calls: active = growth percent below 10; inactive = the rest.

Take `COc1cccc(COC(=O)Nc2ccccc2)c1OC`: the growth in test [1] was 110%; in test [2], 96.6%; in [3], 101%; in test [4], 100%; in test [5], 103%; in [6], 109%. Further, the growth in [7] is 94.5%; in test [8] it was 98.9%; in [9], 114%; in [10], 104%; in [11] it was 102%; in [12], 105%. For the same compound, the growth is 104% in test [13]; 95.8% in test [14]; 114% in [15]; 88.5% in test [16]; 107% in [17]; 105% in [18].
Take `NNc1ccccc1C(=O)O`: the growth in test [1] was 111%; in test [2], 96%; in test [3], 128%; in test [4], 104%; in test [5], 110%; in test [6], 98.1%. Moreover, the growth in [7] was 109%; in test [8], 113%; in test [9], 107%; in test [10] it was 121%; in [11], 108%; in test [12], 168%. In addition, the growth in test [13] is 104%; in test [14], 114%; in test [15] it was 100%; in [16], 114%; in test [17] it was 101%; in [19] it was 103%. Besides, the growth in [18] was 110%.
For `CC1(C)Nc2cccc3c(N=Nc4ccc(N=Nc5ccccc5)c5ccccc45)ccc(c23)N1`, the growth in [1] was 85.1%; in test [2], 94%; in test [3], 91.4%; in test [4], 93.1%; in test [5], 92.1%; in test [6], 82.6%. Further, the growth in test [7] is 99.3%; in test [8], 122%; in test [9] it was 89.2%; in test [10] it was 120%; in test [11] it was 123%; in test [12], 132%. The growth in test [13] is 66.9%; in test [14], 124%; in test [15] it was 106%; in test [16] it was 100%; in [17] it was 94.5%; in test [19], 95.9%. Also, the growth in test [18] is 91.6%.
For `CC(=O)OCC1CCCO1` (stereo not given), the growth in [1] was 106%; in test [2] it was 100%; in test [3], 98.7%; in [4], 95.1%; in test [5] it was 91.5%; in test [6] it was 97.4%. The growth is 91% in [20]; 93.5% in test [8]; 102% in test [9]; 109% in test [10]; 94.5% in test [11]; 99.2% in test [12]. The growth was 103% in test [13]; 103% in test [14]; 107% in [15]; 101% in [16]; 114% in test [17]; 110% in test [18].
In the case of `CC(CN1CCCCC1)NC(=O)c1scnc1-c1ccccc1` (stereo not given), the growth in [1] is 101%; in test [2], 108%; in [3], 95.6%; in [4] it was 100%; in test [5], 111%; in test [6], 91.9%. Further, the growth in [7] was 96.8%; in test [8], 102%; in [9], 104%; in [10] it was 116%; in test [11], 113%; in test [12], 106%. Besides, the growth in test [13] was 114%; in [14], 101%; in [15] it was 115%; in [16] it was 79%; in test [17], 114%; in [18], 101%.
For `CN1C(=O)CN2CCc3ccccc3C2c2cc(Cl)ccc21` (stereo not given), the growth is 87.1% in test [1]; 60.8% in test [2]; 93.4% in test [3]; 79.8% in test [4]; 97.5% in test [5]; 77.2% in test [6]. In addition, the growth in [20] is 75.7%; in test [8], 97.4%; in [9] it was 110%; in test [10], 119%; in [11], 92.6%; in test [12] it was 94.3%. In addition, the growth was 93.6% in [13]; 93.7% in [14]; 103% in [15]; 105% in test [16]; 89.4% in test [17]; 112% in [19]. For the same compound, in test [18], the growth was 97.2%.
For the compound `O=C(NCCNC(=O)c1ccc(Cl)cc1Cl)c1ccc(Cl)cc1Cl`, the growth in test [1] was 114%; in test [2], 101%; in test [3], 113%; in test [4] it was 87.6%; in test [5] it was 105%; in test [6], 71.8%. Also, the growth in test [7] was 104%; in test [8], 107%; in [9], 129%; in test [10] it was 114%; in [11], 107%; in [12] it was 112%. For the same compound, the growth in test [13] was 91.8%; in test [14], 95%; in test [15], 99.1%; in test [16], 82.7%; in [17] it was 96.5%; in test [18], 105%.
Consider `OC(c1ccccn1)C(O)c1ccccn1` (stereo not given), for which the growth in test [1] is 97.5%; in test [2] it was 110%; in test [3], 96.8%; in [4], 104%; in test [5] it was 114%; in test [6], 98.9%. Moreover, the growth is 95.3% in test [7]; 99.5% in [8]; 105% in test [9]; 115% in test [10]; 96.8% in test [11]; 122% in [12]. Moreover, the growth is 108% in test [13]; 123% in test [14]; 102% in test [15]; 118% in test [16]; 102% in test [17]; 102% in test [19]. Moreover, in test [18], the growth is 103%.
As to `CCOC(=O)C(CCC(C)C)C(=O)OCC`, the growth in test [1] was 103%; in test [2] it was 98.2%; in [3], 112%; in test [4] it was 105%; in test [5], 106%; in [6], 93.6%. For the same compound, the growth was 102% in [7]; 113% in [8]; 110% in test [9]; 107% in test [10]; 103% in [11]; 108% in test [12]. Besides, the growth was 109% in test [13]; 110% in test [14]; 92.5% in [15]; 102% in [16]; 107% in test [17]; 97.5% in test [19].
As for `CC(C(=O)O)(C1CCCCC1)C1(O)CCCCC1` (stereo not given), the growth in test [1] was 103%; in test [2] it was 102%; in [3], 101%; in test [4], 96.4%; in [5] it was 105%; in test [6], 104%. Further, the growth was 106% in test [7]; 98.9% in test [8]; 104% in test [9]; 108% in test [10]; 102% in test [11]; 98.9% in test [12]. The growth in [13] is 109%; in test [14], 99.1%; in [15] it was 99.2%; in [16] it was 82.9%; in [17], 103%; in test [18], 104%.
As for `Cc1ccc(O)c(C(=O)c2ccccc2)c1`, the growth in test [1] is 98.4%; in [2], 104%; in [3] it was 138%; in test [4] it was 114%; in [5], 113%; in test [6], 93.8%. Further, the growth in [7] is 95.9%; in test [8], 111%; in test [9] it was 113%; in test [10], 112%; in test [11], 122%; in test [12], 130%. The growth in [13] is 90.6%; in test [14], 110%; in test [15], 101%; in [16], 106%; in test [17] it was 101%; in test [19] it was 96.4%. Moreover, the growth in test [18] is 95.8%.
Regarding `N#CC(=Nc1cccc(F)c1)C1=C(O)c2ccccc2C1=O`, the growth in [1] is 94.8%; in test [2], 79.6%; in [3], 96.3%; in test [4] it was 88.4%; in [5], 102%; in [6] it was 63.8%. For the same compound, the growth in test [7] is 95.6%; in test [8], 97.5%; in [9], 96%; in test [10] it was 105%; in [11], 84.4%; in test [12] it was 87.1%. The growth in test [13] is 84.5%; in test [14], 88.9%; in [15], 96.5%; in test [16], 82%; in test [17], 95.6%; in test [18], 98.2%.
Regarding `C1CNC(C2=NCCN2)=N1`, the growth in test [1] is 106%; in test [2] it was 103%; in [3], 90.9%; in test [4] it was 99.4%; in test [5], 101%; in [6], 93.6%. Besides, the growth in test [20] was 101%; in test [8] it was 103%; in test [9] it was 114%; in [10], 100%; in test [11], 90.4%; in test [12], 101%. For the same compound, the growth was 107% in [13]; 113% in [14]; 94% in test [15]; 101% in [16]; 98.5% in [17]; 103% in test [18].
Take `CC(=O)c1cc2c(cc1F)C(C)(C)CCC2(C)C`: the growth in test [1] is 90.6%; in test [2] it was 96.9%; in test [3] it was 96.8%; in test [4], 112%; in test [5], 107%; in test [6], 88%. Besides, the growth in test [7] was 89%; in test [8], 103%; in test [9], 102%; in [10], 108%; in test [11] it was 96.2%; in test [12], 123%. In addition, the growth was 103% in [13]; 113% in test [14]; 95.4% in [15]; 120% in [16]; 96.2% in [17]; 96.3% in [19]. Also, in test [18], the growth is 98.9%.
Turning to `CCN=c1cc2sc3cc(NCC)c(C)cc3nc-2cc1C`, the growth in test [1] is 5.46% (active); in test [2], 64.2%; in [3], 27.3%; in test [4], 29.4%; in test [5], 1.61% (active); in test [6] it was 16.3%. Moreover, the growth was -40.3% (active) in test [7]; 46.3% in test [8]; -25.8% (active) in [9]; -18.9% (active) in test [10]; 11.8% in [11]; -30.9% (active) in test [12]. In addition, the growth in test [13] is 2.51% (active); in test [14], 74.7%; in test [15], -11.3% (active); in test [16], -72.4% (active); in test [17], -9.62% (active); in test [19], 6.74% (active). In addition, the growth in test [18] was 21.4%.
For `COc1cc(/C=C/C(=O)c2ccccc2)cc(OC)c1OC`, the growth in test [1] was 78.1%; in [2], 98.7%; in test [3], 95.5%; in test [4] it was 104%; in [5] it was 70.7%; in test [6] it was 76%. For the same compound, the growth in test [7] was 89.4%; in [8] it was 89%; in [9] it was 48%; in test [10], 62.5%; in test [11], 11.4%; in test [12], 76.8%. Moreover, the growth was 79.1% in [13]; 73.2% in test [14]; 57.9% in test [15]; -24.7% (active) in test [16]; 80.8% in test [17]; 74.6% in test [18].

The record behind these values is PubChem BioAssay (NCI).
